Experimental findings from PubChem BioAssay (NCATS) are described below.

Results filed as inconclusive are left out. Where a call stands in place of a potency, no number is given. Activity calls are given as the source filed them. The call rests on the fitted dose curve; in most records, active means well fitted curve in the direction sought with a large enough effect; inconclusive means small, poorly fitted or top-dose-only effect, or another doubt; inactive means no such curve, though single readings can be large; an effect the other way counts as inactive or inconclusive.

For assay [1], the target named is Pyruvate kinase PKM (Homo sapiens) (UniProt P14618). The assay is described as follows: qHTS Assay for Inhibitors of Human Muscle Pyruvate Kinase (AID 958). The following applies: purified human PKM enzyme activity. In short, it runs like this:
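Screening used highly purified human pyruvate kinase M2 under submaximal activity, with PEP at its Km and ADP below Km. After an hour at room temperature, ATP was read by luciferase luminescence.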
(In general: Quantitative high-throughput screening tests each substance at several concentrations.)

The target in assay [2] is Pyruvate kinase (Leishmania mexicana) (UniProt Q27686). The assay is described as follows: qHTS Validation Assay for Activators of Leishmania Mexicana Pyruvate Kinase (AID 959). The following applies: purified L. mexicana pyruvate kinase, enzyme activity; series mostly up to 57.5 µM. The source says:
NIH Molecular Libraries Screening Centers Network [MLSCN]
NIH Chemical Genomics Center [NCGC]
PI names: Malcom Walkinshaw, Hugh Morgan and Linda Gilmore
University of Edinburgh, Edinburgh, UK
Species of Leishmania are responsible for a wide spectrum of diseases throughout the tropics and subtropics, ranging from self-healing ulcers to highly disfiguring lesions and serious, often lethal visceral diseases, such as kala-azar. In Leishmania spp. it has been shown that both sugar uptake and gluconeogenesis are necessary to synthesize sufficient hexose-phosphate required for the production of glycoconjugates and the intracellular polysaccharide mannan which are essential for both replication and virulence of the parasites. Therefore, most of the enzymes participating in glycolysis and gluconeogenesis are expected to be essential (Naderer et al., 2006). […]
Three uL of substrate mix (final concentrations, 50 mM imidazole pH 7.2, 50 mM KCl, 7 mM MgCl2, 0.5 mM PEP, 0.1 mM ADP, 0.01% Tween 20, 0.05% BSA) was dispensed into white solid medium binding Greiner 1536 well plates. […] Two uL of detection and kinase stop mix (PKLight, Lonza) was added, and luminescence read by a ViewLux (Perkin Elmer) at 2 second exposure/plate using 2x binning. […]

Chain of Pyruvate kinase (Leishmania mexicana) (Q27686 2-499 E452W): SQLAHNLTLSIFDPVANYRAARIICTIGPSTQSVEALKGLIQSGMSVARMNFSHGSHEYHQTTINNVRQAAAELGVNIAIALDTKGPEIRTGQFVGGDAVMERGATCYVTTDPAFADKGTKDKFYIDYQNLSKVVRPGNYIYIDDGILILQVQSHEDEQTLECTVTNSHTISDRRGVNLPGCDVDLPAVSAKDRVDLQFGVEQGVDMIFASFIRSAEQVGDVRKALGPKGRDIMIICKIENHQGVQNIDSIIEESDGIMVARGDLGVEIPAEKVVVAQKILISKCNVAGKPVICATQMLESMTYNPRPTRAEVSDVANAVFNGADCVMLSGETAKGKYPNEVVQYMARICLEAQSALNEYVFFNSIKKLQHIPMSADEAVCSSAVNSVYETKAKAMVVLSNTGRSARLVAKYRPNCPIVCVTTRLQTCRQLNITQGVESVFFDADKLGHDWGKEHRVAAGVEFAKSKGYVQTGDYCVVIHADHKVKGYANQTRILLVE
Chain of Pyruvate kinase PKM (Homo sapiens) (P14618 whole entry, looked up): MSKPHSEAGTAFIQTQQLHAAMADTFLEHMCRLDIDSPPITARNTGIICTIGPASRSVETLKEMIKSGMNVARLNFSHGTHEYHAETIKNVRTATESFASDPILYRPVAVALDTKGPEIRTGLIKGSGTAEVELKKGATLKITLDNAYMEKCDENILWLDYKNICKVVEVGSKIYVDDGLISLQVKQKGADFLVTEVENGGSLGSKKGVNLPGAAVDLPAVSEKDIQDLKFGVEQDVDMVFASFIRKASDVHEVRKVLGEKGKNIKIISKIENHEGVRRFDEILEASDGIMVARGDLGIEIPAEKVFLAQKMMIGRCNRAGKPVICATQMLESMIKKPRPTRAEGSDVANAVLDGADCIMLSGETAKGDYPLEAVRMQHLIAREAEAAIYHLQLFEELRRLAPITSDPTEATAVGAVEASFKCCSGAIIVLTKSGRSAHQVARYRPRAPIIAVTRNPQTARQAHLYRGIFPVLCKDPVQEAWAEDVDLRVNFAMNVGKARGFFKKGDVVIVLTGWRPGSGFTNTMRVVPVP

On to `C[n+]1cc2c3c(ccc2c2ccc4cc5c(cc4c21)OCO5)OCO3`, for which the Potency in assay [1] was 10 µM (active). Besides, the compound was called inactive in assay [2].

Regarding `Nc1nc(N)c2nc(-c3ccccc3)c(N)nc2n1`, the call in assay [2] was inactive.
